In the library only some 3.5% were active in any assay of this set; here they are far more common.
MITF inh – blocks human microphthalmia-associated transcription factor. O75030. AlphaScreen MITF homodimerization, bead proximity signal. inhibition, % at 2.6 µM. 650,000 compounds, 0.91% hits; in the data active = inhibition above about 50%
Target sequence (O75030 whole entry, looked up): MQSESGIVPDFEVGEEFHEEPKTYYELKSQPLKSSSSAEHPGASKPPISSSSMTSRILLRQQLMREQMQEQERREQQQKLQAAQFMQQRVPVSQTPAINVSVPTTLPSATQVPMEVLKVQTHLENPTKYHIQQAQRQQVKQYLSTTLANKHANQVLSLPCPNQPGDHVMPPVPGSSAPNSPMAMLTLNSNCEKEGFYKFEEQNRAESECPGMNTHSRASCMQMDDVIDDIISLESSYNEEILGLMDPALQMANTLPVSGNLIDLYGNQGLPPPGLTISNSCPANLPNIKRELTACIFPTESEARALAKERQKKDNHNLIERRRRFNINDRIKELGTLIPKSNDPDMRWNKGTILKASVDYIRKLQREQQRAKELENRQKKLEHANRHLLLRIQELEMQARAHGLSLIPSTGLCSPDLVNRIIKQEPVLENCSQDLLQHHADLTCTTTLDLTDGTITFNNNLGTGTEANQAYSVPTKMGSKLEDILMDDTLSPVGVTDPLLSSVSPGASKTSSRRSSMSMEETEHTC
TEAD-YAP inh – TEAD-YAP interaction inhibition | HEK-TIYL cells, TEAD-Gal4/YAP UAS-luciferase luminescence | 640,000 compounds, 1.4% hits | inhibition, % at 9.12 µM; in the data active = inhibition above about 32%
GPR151 activ – human GPR151 activation | Q8TDV0 | PathHunter beta-arrestin GPR151 cells, luminescence | activation, % at 11.2 µM | 650,000 compounds, 1% hits | AID 1508602; in the data active = activation above about 4.9%
FBW7 act – activators of human E3 ligase FBW7; 650,000 compounds, 0.13% hits; normalized activity (activation), % at 26.1 µM; AlphaScreen FBW7–phospho-cyclin E peptide binding, activator screen; Q969H0; in the data active = normalized activity above about 1.9%;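 also: purified mutant Fbw7 with reduced substrate affinity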
GPR151 confirm – confirmation of human GPR151 activators | AID 1508609 | activation, % at 11.2 µM | 6,700 tested, under 10 active | GPR151 PathHunter beta-arrestin cells, luminescence, 90 min; % of EA-reagent control over plate median | shares compounds with GPR151 activ;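 active = mean percent activation across replicates above the confirmation screen cutoff of 4.91%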
GPR119 ag – activates human GPR119 in a GPR151 counter-screen; shares compounds with GPR151 activ; GPR119 PathHunter beta-arrestin cells, luminescence, 90 min; 0 = compound-well median, 100 = enzyme-acceptor control; activation, % at 11.2 µM; 6,700 compounds, 0.3% hits;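 active = mean percent activation in the counterscreen above 29.09%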;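 also: counterscreen on off-target GPR119 to flag nonselective hits from the GPR151 activator screen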
Large screens that a line does not name were inactive (follow-up assays come after a bar, where shown); ! = not confirmed by another sample.

COc1cccc(CNc2nc3ccccc3c3nc(CCn4nc(C)cc4C)nn23)c1	none
CCCCC/C=C\C/C=C\C/C=C\C[C@H]1O[C@H]1CCCC(=O)O	GPR151 activ 5.8 (no result: TEAD-YAP inh, FBW7 act) | GPR151 confirm inactive | GPR119 ag inactive
c1cncc(CSc2ccc(-c3cccnc3)nn2)c1	GPR151 activ 7.0 | GPR151 confirm inactive | GPR119 ag inactive
CS(=O)(=O)C1=C(O)C(=O)N(CCCC(=O)O)C1c1ccc(Br)cc1 (stereo not given)	none
COc1ccc(CC(=O)Nc2c3c(nn2C(C)(C)C)CSC3)cc1	none
CNC(=O)c1cc(-c2ccc(C)cc2)nc2ccccc12	GPR151 activ 5.4 | GPR151 confirm inactive | GPR119 ag inactive
CC1CCC(N2CCN(C(=O)c3ccccc3)CC2)CC1 (stereo not given)	none
Cc1ccc(S(=O)(=O)N2CCCC2CNC(=O)Nc2ccc(Cl)cc2)cc1 (stereo not given)	GPR151 activ 6.0 | GPR151 confirm inactive | GPR119 ag inactive
O=c1cc(Cc2ccccc2)nc2c(-c3ccccc3)c[nH]n12	GPR151 activ 7.4 | GPR151 confirm inactive | GPR119 ag inactive
COc1cc(-c2c(C#N)c(N)n3c(nc4ccccc43)c2C#N)ccc1OCCCC#N	GPR151 activ 7.3 | GPR151 confirm inactive | GPR119 ag inactive
CCOCCOC(=O)c1ccc(NC(=O)COc2ccc(C)cc2C)cc1	none
COCC1CCCCN1C(=O)CC1(c2ccccc2)CC(=O)N(CCc2ccccn2)C1=O (stereo not given)	GPR151 activ 5.4 | GPR151 confirm inactive | GPR119 ag inactive
O=C1C(Cl)=C/C(=N/S(=O)(=O)c2cccs2)c2ccccc21	none
COc1ccccc1Cc1noc(-c2cc(Cl)ccc2OC)n1	GPR151 activ 6.3 | GPR151 confirm inactive | GPR119 ag inactive
O=C(Cc1cccs1)NCCCCCCNC(=O)Cc1cccs1	none
CCN1CNC(=S)N(c2ccc(F)c(Cl)c2)C1	GPR151 activ 6.0 | GPR151 confirm inactive | GPR119 ag inactive
COC(C(=O)Nc1c(F)cccc1F)c1ccccc1 (stereo not given)	GPR151 activ 5.9 | GPR151 confirm inactive | GPR119 ag inactive
COc1cc(NC(=S)N2CCN(c3ccccn3)CC2)cc(OC)c1	GPR151 activ 11 | GPR151 confirm inactive | GPR119 ag inactive
CNC(=O)/C(C#N)=C/c1c(Oc2cccc(C)c2)nc2c(C)cccn2c1=O	none
Cc1cc(C)nc(SCC(=O)Nc2nc3ccccc3s2)n1	none
O=C1CCCN1CCCNc1nc(N2CCC(N3CCOCC3)CC2)nc2c1ncn2C1CCCCC1	GPR151 activ 14 | GPR151 confirm inactive | GPR119 ag inactive
CCN1CCN(S(=O)(=O)c2ccc(OC)c(I)c2)CC1	GPR151 activ 11 | GPR151 confirm inactive | GPR119 ag inactive
Nn1c(SCC(=O)Nc2ccc(OCc3ccccc3)cc2)nnc1-c1ccco1	GPR151 activ 5.0 | GPR151 confirm inactive | GPR119 ag inactive
O=C(Nc1ccc2oc(-c3ccccc3Cl)nc2c1)c1cc([N+](=O)[O-])ccc1Cl	none
c1ccc(Nc2nc(Nc3cnccn3)nc3c2ncn3-c2ccsc2)cc1	none
O=C1NN(c2ccc(F)cc2)C(=O)/C1=C\c1cccn1-c1cccc([N+](=O)[O-])c1	none
COc1ccc(-c2cc(O)c3c(C)oc(C)c3c(=O)c2)cc1OC	none
Cc1c(C(=O)OCCO)[n+](=O)c2ccccc2n1[O-]	none
COc1cc(C(=O)N2c3ccccc3NC3=C(C(=O)CC(c4ccco4)C3)C2c2cc(OC)c(OC)c(OC)c2)cc(OC)c1OC (stereo not given)	none
CC(NC(=O)C1CC(O)CN1C(=O)Nc1ccccc1)c1cccs1 (stereo not given)	none
CCOC(=O)CC1=CSC2=NC(C(F)(F)F)(C(F)(F)F)NC(=O)N12	GPR151 activ 5.6 | GPR151 confirm inactive | GPR119 ag inactive
O=C(Nc1ccc2[nH]ncc2c1)[C@H]1CCN(C(=O)[C@@H](O)CSc2ccc(Br)cc2)C1	GPR151 activ 5.7 | GPR151 confirm inactive | GPR119 ag inactive
Cc1sc(NC(=O)CN(Cc2ccc(F)cc2)C(=O)c2ccccc2)c(C(N)=O)c1C	none
Cc1sc2nc(C(C)C)n3c(SCC(=O)NNC(=O)C(C)C)nnc3c2c1C	GPR151 activ 7.4 | GPR151 confirm inactive | GPR119 ag inactive
O=C(Nc1ccc(F)cc1F)C1CCCN(c2ncnc3c2nc2n3CCCCC2)C1 (stereo not given)	none
Cc1ccc(S(=O)(=O)N(CC(=O)N2CCOCC2)CC(=O)N2CCOCC2)cc1	GPR151 activ 6.6 | GPR151 confirm inactive | GPR119 ag inactive
CCCC1(C2CCN(Cc3ccc(O)cc3)CC2)NC(=O)N(CC2CCCO2)C1=O (stereo not given)	GPR151 activ 6.0 | GPR151 confirm inactive | GPR119 ag inactive
O=C(NCc1ccncc1)c1ccc(OC2CCN(C3CCSC3)CC2)cc1 (stereo not given)	GPR151 activ 9.7 | GPR151 confirm inactive | GPR119 ag inactive
Cc1ccn2cc(-c3cc4ccccc4oc3=O)nc2c1	none
O=C(O)C(Oc1ccccc1-n1cccc1)c1ccccc1 (stereo not given)	GPR151 activ 6.4 | GPR151 confirm inactive | GPR119 ag inactive
Cc1nc(SCC(=O)O)cc(-c2ccccc2)n1	GPR151 activ 5.0 | GPR151 confirm inactive | GPR119 ag inactive
COc1cccc(/C=C/c2nc3ccccc3c(=O)n2-c2ccc(NC(C)=O)cc2)c1OC	GPR151 activ 5.6 | GPR151 confirm inactive | GPR119 ag inactive
O=C(O)c1cccc(-n2cc(-c3cc(F)cc(F)c3)cn2)c1	GPR151 activ 7.2 | GPR151 confirm inactive | GPR119 ag inactive
COCC(C)NS(=O)(=O)c1ccc(Nc2cc(C)ccc2OC)c([N+](=O)[O-])c1 (stereo not given)	none
CCOc1ccc(OCCCOc2ccccc2OC)cc1	none
CN1C(=O)c2ccccc2C(C(=O)NC2CCCCCC2)C1c1cccs1 (stereo not given)	none
Cc1ccc(-c2cc(C(=O)Nc3cccnc3)c3cc(Br)ccc3n2)o1	GPR151 activ 6.5 | GPR151 confirm inactive | GPR119 ag inactive
Cc1nn(C)c(C)c1-c1nc2ncnc(NCCOc3ccccc3)c2[nH]1	none
CCOC(=O)N1CCN(C(=O)CSc2cc(N3CCCC3)ncn2)CC1	none
COc1ccc(/C=C(\C#N)C(=O)NCc2cccnc2)cc1OC	GPR151 activ 6.0 | GPR151 confirm inactive | GPR119 ag inactive
Cc1ccc(S(=O)(=O)c2nc(NCCN(C)C)sc2Cl)cc1	GPR151 activ 5.2 | GPR151 confirm inactive | GPR119 ag inactive
Cn1c(=NC(=O)c2ccc([N+](=O)[O-])o2)sc2cc(S(C)(=O)=O)ccc21	none
CC(C)(C)CC(=O)Nc1ccc(I)cc1	none
CCCc1cc(N2CCC(C(N)=O)CC2)n2cnnc2n1	none
Cc1ccc(N(CC(=O)N2CCOCC2)S(=O)(=O)c2ccccc2)cc1	GPR151 activ 9.1 | GPR151 confirm inactive | GPR119 ag inactive
Cn1c(=O)c2c(ncn2CC(O)CN2C(=O)c3ccccc3S2(=O)=O)n(C)c1=O (stereo not given)	GPR151 activ 6.0 | GPR151 confirm inactive | GPR119 ag inactive

Source: PubChem (The Scripps Research Institute Molecular Screening Center)
